Test results from PubChem BioAssay AID463173 (ICCB-Longwood Screening Facility, Harvard Medical School, 2010).
Hit rate of the full screen: of about 52,000 compounds, about 4,300 (8.3%) were called active. The list comes from a sample in which actives are over-represented; it also holds similar structures and randomly drawn compounds. Values without a mark were called inactive. Cut-off read from the data, not from the text of the source: active = survival mostly below about 52% (no sharp cut-off); inactive = mostly above about 56%.

Tested on: DeltatarO mutant
Experiment: S. aureus survival, RN4220 and DeltatarO strains – OD600, teichoic acid synthesis inhibitors, primary screen (AID 463173)
Details: S. aureus RN4220 wild type/DeltatarO growth, OD600, 18 h, hits give low values, screened at 18.75 µg/mL (by protocol)

Row | SMILES | survival
1 | COc1ccc(CNC(=O)Cn2ncc3c(=O)oc4ccccc4c32)c(OC)c1 | 89%
2 | COc1ccc(N2CCN(C(=O)Nc3ccccc3Cl)CC2)cc1 | 167%
3 | CCOc1ccccc1CNC(=O)c1ccc2c(c1)nc1n2CCCCC1 | 87%
4 | Cc1nn2c(=O)cc(COC(=O)c3cccc(NC(=O)c4ccc(C(C)(C)C)cc4)c3)nc2s1 | 85%
5 | CCOc1ccc2nc(Cl)c(C3CC(c4ccc(C)cc4)=NN3C(=O)CCC(=O)O)cc2c1 (stereo not given) | 50%
6 | Cc1csc2nc(-c3ccc(NS(=O)(=O)c4cc(F)ccc4F)cc3)cn12 | 87%
7 | CCOc1ccc(C2c3c(-c4ccccc4O)n[nH]c3C(=O)N2Cc2cccnc2)cc1OC (stereo not given) | 90%
8 | COc1cccc(Cc2nc3ccccc3nc2SCC(=O)Nc2cc(OC)ccc2OC)c1 | 47% (active)
9 | O=C(Nc1ccc(F)cc1)c1ccc(CN2CC(=O)N3CCCCC3C2=O)cc1 (stereo not given) | -4% (active)
10 | CC(=O)c1ccc(NC(=O)Cn2ncc3c4ccccc4n(Cc4ccccc4)c3c2=O)cc1 | 73%
11 | Cc1cccc(C)c1NC(=O)Nc1csc2c1CCCC2 | 78%
12 | COc1ccccc1CNC(=O)CS(=O)(=O)Cc1nc(-c2ccccc2C)oc1C | 63%
13 | CCS(=O)(=O)N1CCc2cc(C(=O)Nc3ccc(OC)cc3OC)ccc21 | 44% (active)
14 | Cc1cc(C)cc(NC2=C(c3ccccc3)C(=O)c3ccccc32)c1 | 39% (active)
15 | Cc1ccc(C)c(Cn2c(=O)n(-c3ccc(F)cc3)c(=O)c3sc4ccccc4c32)c1 | 95%
16 | O=C(OCc1ccccc1)Sc1nnc(-c2ccccc2Cl)o1 | 90%
17 | Cc1ccc2oc(C(=O)Nc3sc4c(c3C(=O)NCc3ccco3)CCC4)cc(=O)c2c1 | 82%
18 | COc1ccc(OC)c(C2NC(=O)NC(C)=C2C(=O)Nc2cc(C)cc(C)c2)c1 (stereo not given) | 47%
19 | CCOC(=O)c1cnc2ccc(OCC)cc2c1NCCN(C)C | 95%
20 | C=CS(=O)(=O)c1ccc(Oc2ccc(S(=O)(=O)C=C)cc2)cc1 | 103%
21 | COc1cccc(-n2c(=O)c3c(C)c(C(=O)N(C)C)sc3n(Cc3ccc(F)cc3Cl)c2=O)c1 | 92%
22 | Cc1ccc(C)c(N2CCN(C(=O)c3cc4c(=O)n(Cc5ccccc5)ccc4nc3C)CC2)c1 | 78%
23 | CCc1nc2nc(C)c(NS(=O)(=O)c3ccc(F)c(C)c3)c(=O)n2[nH]1 | 123%
24 | O=C(Nc1ccccc1)N(Cc1cccc(Cl)c1)c1ccccn1 | 37% (active)
25 | Cc1c(CCNC(=O)c2ccc(C(C)(C)C)cc2)sc2nc(-c3ccc(F)cc3)nn12 | 82%
26 | COc1cccc(C2=CC(c3ccc(OC)c(OC)c3OC)n3ncnc3N2)c1 (stereo not given) | 91%
27 | Cc1nc2nc(SCC(=O)NC3CCCCC3)nn2c(C)c1Cc1ccccc1Cl | 25% (active)
28 | Cc1cccc(NC(=O)CSc2nc3ccccc3nc2N2CCC(C)CC2)c1 | 8% (active)
29 | O=C(O)COCC(=O)Nc1ccc2c(c1)CCC2 | 103%
30 | O=C(COc1ccccc1)N(Cc1cccnc1)c1nc2c(F)cccc2s1 | 84%
